Experimental data published in PubChem BioAssay (NCI).
About 83,000 compounds went through this panel and 20% of them were active in at least one assay; those are over-represented in the sample as a whole.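 For each line, cells grew in 96-well plates with the test compound present at a single concentration for 48 hours.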 Values without a mark were called inactive. Active and inactive are the calls of the source. The calls were made as follows: active = growth percent below 10; inactive = the rest.

Key:
Experiment in all cases: NCI-60 one-dose screen, 48 h (100 = growth as untreated, 0 = no growth, -100 = all killed)
Conditions in all cases: 10 µM unless noted
NCI-H23 lung = tested on: NCI-H23 lung
NCI-H226 lung = tested on: NCI-H226 lung
NCI-H322M lung = tested on: NCI-H322M lung
HOP-62 NSCLC = tested on: HOP-62 NSCLC
NCI-H460 lung = tested on: NCI-H460 lung
HOP-92 NSCLC = tested on: HOP-92 NSCLC
NCI-H522 lung = tested on: NCI-H522 lung
A549/ATCC NSCLC = tested on: A549/ATCC NSCLC
786-0 renal = tested on: 786-0 renal
COLO 205 colon = tested on: COLO 205 colon

Row | Structure (SMILES) | growth (NCI-H23 lung) | growth (NCI-H226 lung) | growth (NCI-H322M lung) | growth (HOP-62 NSCLC) | growth (NCI-H460 lung) | growth (HOP-92 NSCLC) | growth (NCI-H522 lung) | growth (A549/ATCC NSCLC) | growth (786-0 renal) | growth (COLO 205 colon)
1 | O=C1c2c(c3c4ccccc4[nH]c3c3ccc4ccccc4c23)C(=O)N1CCN1CCCCC1 | 30.5% | 67.5% | 61.1% | -11.9% (active) | 4.88% (active) | 53% | 38% | 32.3% | 26% | 47%
2 | CC(C)(C)n1cc(-c2ccnc(NCCNS(=O)(=O)c3cccc(F)c3)c2)c(-c2ccccc2)n1 | 79.1% | 90.1% | 97.8% | 101% | 90.7% | 3.59% (active) | 79.8% | 79.9% | 81.2% | 78.3%
3 | CCCCCOc1ccc(C(=O)/C(Br)=C/C(=O)O)cc1 | 91.9% | 106% | 104% | 214% | 103% | 99.2% | 89.2% | 104% | 98.8% | 105%
4 | O=Cc1ccc([N+](=O)[O-])s1 | 93.2% | 105% | 98.4% | 105% | 106% | 103% | 101% | 95.2% | 108% | 107%
5 | CCOC(=O)c1c2c(n3ccc(C)cc13)C(=O)c1ccccc1C2=O | 85.5% | 98.1% | 77% | 106% | 58.7% | 87.8% | 70.5% | 62.5% | 97.3% | 108%
6 | C=C1CC[C@@H]2[C@](C)(COC(C)=O)[C@H](OC(C)=O)CC[C@@]2(C)[C@@H]1CC(Sc1ccccc1)C1=CCOC1=O (stereo not given in full) | 24.5% | -9.88% (active) | 67.1% | -18.2% (active) | 21.7% | 24.5% | -80.6% (active) | 26.6% | -31.2% (active) | -68.1% (active)
7 | CN1CCN(c2ccc(C(=O)Nc3cccc(C#Cc4cccc5[nH]nc(N)c45)c3)cc2C(F)(F)F)CC1 | -51.9% (active) | 15.6% | -24.6% (active) | -63.7% (active) | -68.4% (active) | -11.8% (active) | -59.1% (active) | -67.2% (active) | -70.4% (active) | -72.9% (active)
8 | O=C1COCCN1c1ccc(Nc2nc(Cl)nc(OCc3cn(Cc4ccccc4)nn3)n2)cc1 | 87.2% | 95.1% | 98.2% | 87.5% | 107% | 82.5% | 76.5% | 95.7% | 101% | 105%
9 | Cn1c(O)c(C=NCCN=Cc2c(O)n(C)c(=O)n(C)c2=O)c(=O)n(C)c1=O | 97% | 92.3% | 89.3% | 90.7% | 107% | 86.2% | 105% | 100% | 113% | 101%
10 | Cc1ccc(-c2nn(-c3ccccc3)cc2C=C2C(=O)ON=C2C(C)C)cc1 | 89.2% | 95.3% | 91.2% | 88.6% | 80% | 86% | 74% | 86.8% | 78.7% | 114%
11 | CCN(CC)C(=S)SC(SC(=S)N(CC)CC)C(=O)c1nnn(-c2ccc([N+](=O)[O-])cc2)c1C | 98.4% | 104% | 98.5% | 97.3% | 73.9% | 89.5% | 79.5% | 95.9% | 94.2% | 95.2%
12 | O=C(O)CNC1=C(Cl)C(=O)c2ccccc2C1=O | 88% | 109% | 103% | 95.4% | 102% | 74.1% | 78.8% | 96.6% | 101% | 113%
13 | CC(=O)Nc1nc2ccc(NS(=O)(=O)c3cccc4c(N(C)C)cccc34)cc2[nH]1 | 70.5% | 68.7% | 82.2% | 69.3% | 68% | 72.2% | 43.3% | 68% | 79.7% | 65.9%
14 | CCCCNC(=O)Oc1ccc(/C(=C(/CC)Cc2ccccc2)c2ccc(OCCN3CCCCCC3)cc2)cc1 | 57.4% | 83.4% | 85.4% | 74.8% | -59.8% (active) | 36% | 30.4% | 39.5% | 36.6% | -75% (active)
15 | Cc1ccc(Sc2nnc(/N=C3\C(=O)Nc4ccccc43)s2)cc1 | 107% | 106% | 97.1% | 96.5% | 104% | 96.4% | 94.6% | 92.1% | 99.5% | 116%
16 | O=C(NNc1nccc(Nc2ccc(S(=O)(=O)Nc3ccncc3)cc2)n1)c1ccccc1 | 5.18% (active) | 108% | 96.9% | 89.2% | 119% | 103% | 94.5% | 96.8% | 93.8% | 122%
17 | CCNc1nc(-c2ccc(Cl)c(OC)c2)c(-c2ccnc(NCCCNS(=O)(=O)c3ccc(Cl)cc3)n2)s1 | 83.7% | 72.2% | 101% | 61.7% | 63.7% | 20.9% | 28.9% | 44.9% | 54.3% | 11.7%
18 | Oc1c(Cl)cc(Cl)c2ccc(Cn3cc(-c4ccc(C(F)(F)F)cc4)nn3)nc12 | 83% | 84.2% | 96% | 99.5% | 98.8% | 40.5% | -30.1% (active) | 96.1% | 95.1% | 83%
19 | O=C(Nn1c2c(sc1=NCc1ccccc1)C(=O)c1ccccc1C2=O)c1cc2ccc1CCc1ccc(cc1)CC2 | 32% | 66.3% | 106% | 77.5% | 74.9% | 127% | 52.9% | 80% | 82.7% | 106%
20 | CCN(CC)CCNC(=O)c1cn2ncnc(Oc3ccc(NC(=O)Nc4ccc(Cl)c(C(F)(F)F)c4)c(F)c3)c2c1C | -37.4% (active) | 73.9% | 34.4% | 36.5% | -67% (active) | 22.1% | -52.3% (active) | 4.56% (active) | -86.1% (active) | -59.5% (active)
21 | C=CCn1c(SCC(=O)Nc2ccc(C(=O)/C=C/c3ccc(Cl)cc3)cc2)nnc1-c1cc(-c2ccc(S(N)(=O)=O)cc2)nc2ccccc12 | 99.3% | 89.6% | 99.7% | 91.8% | 103% | 91.4% | 98.3% | 92.6% | 83.1% | 103%
22 | COc1cc(-c2csc(NC(=O)c3cc(-n4cnc(C)c4)cc(C(F)(F)F)c3)n2)cc(OC)c1OC | 61.2% | 58% | 67% | 72.4% | 33.8% | 6.13% (active) | 38.5% | 60.2% | 60.2% | 84.9%
23 | O=C1/C(=C\c2cn(-c3ccccc3)nc2-c2ccc(-c3cccs3)cc2)CCc2ccccc21 | 71.4% | 74.4% | 98.5% | 75.5% | 47.1% | 78.7% | 24.7% | 60.4% | 73.2% | 74.6%
24 | O=C(c1ccc(-c2nc(CSc3nc4ccccc4s3)no2)cc1)N1CCSCC1 | 52.9% | 68.4% | 100% | 75.9% | 69.6% | 66.4% | 19.7% | 52.1% | 90.6% | 87.8%
